C diff HTS: C. difficile growth inhibition; Clostridium difficile clinical isolate growth, OD600, 24 h; hits give low values; 86,000 tested, 0.25% active; growth activity, negative = inhibition, % at 16 µg/mL (by protocol);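 active means mean growth activity at or below -80% and every replicate also at or below -80%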;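 further: 0% = DMSO wells and -100% = levofloxacin 16 µg/mL wells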
* hit, by the source's call; ! = not confirmed by another sample. Many of the other results were omitted from the sample, so hits are more common in it than they were.

SMILES	C diff HTS
Cc1noc(C)c1S(=O)(=O)N(C)C[C@H]1Oc2ccc(NS(=O)(=O)c3ccc(Cl)cc3)cc2C(=O)N([C@@H](C)CO)C[C@H]1C	-2
CC(=O)N[C@H]1CC[C@H](CCNC(=O)Nc2ccc(C(F)(F)F)cc2)O[C@H]1CO	-95*
COc1ccc(NC(=O)N2CCCCN3[C@H](CO)[C@H](c4ccc(C#CCC(C)C)cc4)[C@H]3C2)cc1	33
Cc1ccc(S(=O)(=O)Nc2ccc3c(c2)C(=O)N([C@@H](C)CO)C[C@@H](C)[C@H](CN(C)S(=O)(=O)c2ccc(F)cc2)OCCCC[C@H](C)O3)cc1	-2
COc1ccc2c3c(n(C)c2c1)[C@H](CO)N(CC1CCOCC1)CC31CN(C(=O)Nc2ccccc2)C1	-5
Cc1ccccc1-c1ccc([C@H]2[C@@H](CO)N3CCCCN(C(=O)Nc4ccccc4)C[C@@H]23)cc1	-9
CCNC(=O)C[C@H]1CC[C@@H]2[C@H](COC[C@H](O)CN2C(=O)Nc2ccc(C(F)(F)F)cc2)O1	-88*
C[C@@H](NC(=O)[C@H]1[C@H](CO)[C@H]2Cn3c(ccc(-c4cccc(F)c4)c3=O)[C@H]2N1C)c1ccccc1	-5
CCCNC(=O)N1CC2(CN(Cc3ccc(OC)cc3)C2)c2c(n(C)c3cc(OC)ccc23)[C@H]1CO	-24
O=C(C[C@@H]1CC[C@@H]2[C@H](COC[C@H](O)CN2S(=O)(=O)c2ccccc2)O1)N1CCOCC1	0
Fc1ccccc1CN1[C@@H]2CNC[C@H]1C2c1ccc(-c2ccccc2)cc1 (stereo not given in full)	-8
CCNC(=O)C[C@@H]1CC[C@@H]2[C@H](COC[C@H](O)CN2C(=O)Nc2cccc(OC)c2)O1	2
CO[C@H]1CN(C)C(=O)c2ccc(NC(=O)CC(F)(F)F)cc2OC[C@H](C)N(C(C)=O)C[C@H]1C	-1
N#Cc1cccc(-c2ccc3c(c2)[C@@H]2[C@@H](CCN2Cc2cncnc2)[C@H](CO)N3)c1	-10
C/C=C/c1ccc([C@H]2[C@@H](CO)N(CC3CCCC3)[C@H]2CNC(C)=O)cc1	2
CN(C)CC(=O)N[C@@H]1CC[C@@H](CCNC(=O)Nc2ccc(Cl)cc2)O[C@@H]1CO	5
Fc1cccc(CN2C[C@@H]3N[C@H](C2)C3c2ccc(-c3cncnc3)cc2)c1 (stereo not given in full)	-1
COCC(=O)N1CC2(CCN(Cc3ccccc3)CC2)c2c(n(C)c3cc(OC)ccc23)[C@H]1CO	0
CC(=O)N[C@H]1CC[C@@H](CCNC(=O)Nc2ccc(C(F)(F)F)cc2)O[C@H]1CO	-11
CCCNC(=O)C[C@@H]1CC[C@@H]2[C@H](COC[C@H](O)CN2C(=O)Nc2ccc(Cl)c(Cl)c2)O1	-102*!
C[C@H](CO)N1C[C@H](C)[C@@H](CN(C)Cc2ccc(C(F)(F)F)cc2)Oc2c(NC(=O)Nc3ccc(C(F)(F)F)cc3)cccc2C1=O	34
C[C@H]1CN([C@@H](C)CO)C(=O)c2cccc(NC(=O)c3ccc(-c4nccs4)cc3)c2O[C@H]1CN(C)S(=O)(=O)c1ccc(Cl)cc1	-2
CO[C@@H]1CN(C)C(=O)c2cc(NC(=O)Nc3ccc(Cl)c(Cl)c3)ccc2OC[C@H](C)NC[C@H]1C	-98*
CCCN(C)C[C@@H]1OCCCC[C@@H](C)Oc2ccc(NC(=O)Nc3ccc(C(F)(F)F)cc3)cc2C(=O)N([C@H](C)CO)C[C@@H]1C	-19
Cc1ccc(-c2ccc(C3[C@H]4CNC[C@@H]3N4Cc3ccccc3F)cc2)cc1 (stereo not given in full)	17
SMILES	C diff HTS
CO[C@H]1CN(C)C(=O)c2cc(NC(=O)Nc3ccc(Cl)cc3)ccc2OC[C@H](C)NC[C@H]1C	-1
O=C(CC1CC1)N[C@H]1C[C@@H]2O[C@H](CO)CC[C@@H]2O[C@@H]1CCc1ccc(C#Cc2ccccc2)cc1	76
Fc1ccc(-c2ccc(C3[C@@H]4CN(Cc5ccccc5)C[C@H]3N4)cc2)cc1 (stereo not given in full)	-94*!
COc1cccc(S(=O)(=O)N2C[C@@H]3N[C@H](C2)C3c2ccc(/C=C/c3ccccc3)cc2)c1 (stereo not given in full)	-94*!
CCCNC(=O)N(C)C[C@H]1Oc2ncc(-c3ccccc3)cc2C(=O)N([C@H](C)CO)C[C@@H]1C	3
COc1ccccc1-c1cn(CC[C@H]2CC[C@H](NC(=O)c3cnccn3)[C@H](CO)O2)nn1	-2
CC(=O)N1CC2(C1)[C@H](c1ccc(-c3cccc(F)c3)cc1)[C@H](CO)N2CC1CCOCC1	17
C(=C\c1ccc(C2[C@@H]3CN(Cc4ccccn4)C[C@H]2N3)cc1)/c1ccccc1 (stereo not given in full)	-12
CN(C[C@@H]1N[C@H](CO)[C@H]1c1ccc(C2=CCCC2)cc1)C(=O)c1cccc(F)c1	8
COc1ccc2c3c([nH]c2c1)[C@@H](CO)N(Cc1nccs1)CC31CCN(Cc2nccs2)CC1	17
O=C(C[C@@H]1CC[C@H]2[C@@H](COC[C@@H](O)CN2C(=O)Nc2ccc(C(F)(F)F)cc2)O1)NCC1CC1	-18
Cc1ccc(S(=O)(=O)Nc2ccc3c(c2)CC(=O)N([C@@H](C)CO)C[C@@H](C)[C@H](CN(C)Cc2ccc(C(=O)O)cc2)O3)cc1	-7
COc1ccc2c3c([nH]c2c1)[C@@H](CO)N(C(=O)c1cccc(F)c1)CC31CN(C(=O)c2cccc(F)c2)C1	6
C[C@@H]1CCCCO[C@@H](CN(C)S(=O)(=O)c2cn(C)cn2)[C@@H](C)CN([C@@H](C)CO)C(=O)c2cc(NC(=O)CCC(F)(F)F)ccc2O1	6
O=C(C[C@H]1CC[C@@H]2[C@H](COC[C@@H](O)CN2C(=O)Nc2ccc(Cl)c(Cl)c2)O1)NCc1ccc(F)cc1	-7
O=C(c1ccccc1F)N1C[C@@H]2O[C@H](CNS(=O)(=O)c3ccccc3)CC[C@@H]21	6
Cc1ccccc1S(=O)(=O)NCC[C@H]1CC[C@@H](NC(=O)C2CC2)[C@H](CO)O1	-1
C[C@@H]1CN([C@@H](C)CO)C(=O)Cc2cc(N(C)C)ccc2O[C@H]1CN(C)C(=O)Nc1ccc2c(c1)OCO2	1
Fc1cccc(-c2ccc(C3[C@@H]4CN(Cc5cccnc5)C[C@H]3N4)cc2)c1 (stereo not given in full)	-6
N#Cc1cccc(-c2ccc(C3[C@H]4CNC[C@@H]3N4Cc3cccc(F)c3)cc2)c1 (stereo not given in full)	-6
CCCN(C)C[C@H]1OCCCC[C@@H](C)Oc2ccc(NC(=O)Nc3ccc(C(F)(F)F)cc3)cc2C(=O)N([C@H](C)CO)C[C@H]1C	-108*
O=C(C[C@H]1CC[C@@H]2[C@H](COC[C@H](O)CN2C(=O)Nc2ccc(Cl)c(Cl)c2)O1)NCc1ccc(F)cc1	-91*
Cc1ccccc1-c1ccc([C@@H]2[C@H](CO)N3CCCCN(C(=O)Nc4ccc(F)cc4)C[C@@H]23)cc1	-99*
COc1ccc(C(=O)Nc2ccc3c(c2)OC[C@@H](C)NC[C@H](C)[C@@H](OC)CN(C)C3=O)cc1	-1
CO[C@H]1CN(C)C(=O)c2cc(NC(=O)Nc3ccccc3)ccc2OC[C@@H](C)NC[C@H]1C	-1
SMILES	C diff HTS
CO[C@H]1CN(C)C(=O)c2ccc(NC(=O)Nc3ccccc3)cc2OC[C@@H](C)NC[C@@H]1C	-2
CO[C@@H]1CN(C)C(=O)c2cc(NC(C)=O)ccc2OC[C@@H](C)N(C(=O)c2ccccn2)C[C@@H]1C	-4
O=C(C[C@H]1CC[C@@H](NC(=O)c2cccnc2)[C@H](CO)O1)NCc1ccncn1	-1
COc1ccc(-c2ccc(C3[C@@H]4CN(Cc5cc(OC)cc(OC)c5)C[C@H]3N4)cc2)cc1 (stereo not given in full)	-101*!
COCC#Cc1ccc2c(c1)O[C@H](CN(C)S(C)(=O)=O)[C@@H](C)CN([C@@H](C)CO)S2(=O)=O	-1
COc1cccc(S(=O)(=O)N2[C@@H]3CNC[C@H]2C3c2ccc(/C=C/c3ccccc3)cc2)c1 (stereo not given in full)	-47

From PubChem
